Results on 18 molecules are retold here after PubChem BioAssay.

Each structure is given as a SMILES string. Unmarked numbers belong to inactive results. For part of these data: Measured potencies and affinities stand elsewhere. The source made the active and inactive calls. Unless noted, how the calls were made is not given here.

Assay [1] in a line: antimalarial activity against Dd2 strain (AID 2302;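 active means growth inhibition above 50% at the single 2 µM test dose, taken to imply half-maximal potency below 2 µM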;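 further: 0% = DMSO untreated growth and 100% = chloroquine plus artemisinin killed control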). The conditions noted are these: P. falciparum Dd2 in RBCs, LDH growth readout, 72 h; at 2 µM; hits give high values.
Assay [2] can be described thus: HepG2 cytotoxicity, primary screen, cytotoxicity control for P. falciparum antimalarial project, cell-based, ATP luminescence (AID 2303;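 active means inhibition above 50%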;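 further: 0% = DMSO wells and 100% = digitonin-killed cells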). The conditions noted are these: HepG2 viability, 24-48 h, at 10 µM, hits give high values.
Assay [3] addresses L-lactate dehydrogenase (Plasmodium falciparum (isolate CDC / Honduras)) (UniProt Q27743). Description: PfLDH activity inhibition – cell lysate, 3D7 strain, counter-screen for P. falciparum growth inhibition project (AID 2304).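 Further: 0% = vehicle and 100% = reference inhibitor.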 Conditions: P. falciparum 3D7 crude extract, LDH APAD/NBT absorbance; at 2 µM; hits give high values.
A short description of assay [4]: inhibition of 3D7 malaria parasite growth – strain 3D7 (AID 2306).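 Further: 0% = DMSO wells and 100% = chloroquine plus artemisinin control wells.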 The conditions noted are these: P. falciparum 3D7 erythrocytic growth, LDH absorbance, 72 h; at 2 µM; hits give high values.
For assay [5], the target named is Calcium-dependent protein kinase 1 (Plasmodium falciparum (isolate 3D7)) (UniProt P62344). Description: PfCDPK1 kinase inhibitors, biochemical, TCAMS library (AID 1159585; cut-off not given, nearly all actives have IC50 up to about 0.98 µM;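 further: inhibitors leave more ATP so luminescence rises with inhibition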). Conditions: recombinant PfCDPK1, Kinase-Glo ATP depletion luminescence.
Assay [6] deals with Plasmodium falciparum protein kinase 6 (PK6, PF3D7_1337100) (UniProt Q8IDW1). Kind of assay: PfPK6 kinase inhibitors, biochemical, TCAMS library (AID 1159586). The conditions noted are these: recombinant PfPK6, Kinase-Glo ATP depletion luminescence.
In assay [7] the target is Protein kinase 7 (PK7), Plasmodium falciparum 3D7 (PF3D7_0213400) (UniProt Q7YTF7). Description: inhibition of Plasmodium PK7 catalytic activity – biochemical, TCAMS antimalarial set, Kinase-Glo luminescence (AID 1159587). Conditions: recombinant PfPK7, Kinase-Glo ATP depletion luminescence.
In assay [8] the target is Calcium-dependent protein kinase 4 (Plasmodium falciparum (isolate 3D7)) (UniProt Q8IBS5). Kind of assay: PfCDPK4 kinase inhibitors, biochemical, TCAMS library (AID 1159588; cut-off not given, nearly all actives have IC50 up to about 0.91 µM). The conditions noted are these: recombinant PfCDPK4, Kinase-Glo ATP depletion luminescence.
Chain of Calcium-dependent protein kinase 4 (Plasmodium falciparum (isolate 3D7)) (Q8IBS5 whole entry, looked up): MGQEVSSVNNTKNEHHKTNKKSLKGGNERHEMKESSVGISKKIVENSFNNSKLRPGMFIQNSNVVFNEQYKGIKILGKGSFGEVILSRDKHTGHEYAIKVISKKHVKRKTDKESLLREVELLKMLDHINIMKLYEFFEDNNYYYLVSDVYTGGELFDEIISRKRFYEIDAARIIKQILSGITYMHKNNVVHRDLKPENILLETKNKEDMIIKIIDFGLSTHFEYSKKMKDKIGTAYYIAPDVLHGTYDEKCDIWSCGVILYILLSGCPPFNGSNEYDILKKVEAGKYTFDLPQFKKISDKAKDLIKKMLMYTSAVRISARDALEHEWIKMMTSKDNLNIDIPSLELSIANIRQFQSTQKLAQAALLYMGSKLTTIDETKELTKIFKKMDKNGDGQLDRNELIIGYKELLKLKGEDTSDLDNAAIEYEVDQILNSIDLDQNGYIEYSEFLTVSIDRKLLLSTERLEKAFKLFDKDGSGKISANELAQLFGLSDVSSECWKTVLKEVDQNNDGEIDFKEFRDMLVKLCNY

Chain of L-lactate dehydrogenase (Plasmodium falciparum (isolate CDC / Honduras)) (Q27743 whole entry, looked up): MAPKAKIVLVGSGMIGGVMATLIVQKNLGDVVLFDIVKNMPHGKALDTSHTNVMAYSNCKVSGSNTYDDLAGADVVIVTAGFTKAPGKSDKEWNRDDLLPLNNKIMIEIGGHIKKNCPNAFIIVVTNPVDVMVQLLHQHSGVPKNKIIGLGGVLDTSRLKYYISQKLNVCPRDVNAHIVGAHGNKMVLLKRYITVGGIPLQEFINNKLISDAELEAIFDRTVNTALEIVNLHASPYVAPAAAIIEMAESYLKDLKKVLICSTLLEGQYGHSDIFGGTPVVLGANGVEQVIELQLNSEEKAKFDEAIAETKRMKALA
Chain of Plasmodium falciparum protein kinase 6 (PK6, PF3D7_1337100) (Q8IDW1 1-305): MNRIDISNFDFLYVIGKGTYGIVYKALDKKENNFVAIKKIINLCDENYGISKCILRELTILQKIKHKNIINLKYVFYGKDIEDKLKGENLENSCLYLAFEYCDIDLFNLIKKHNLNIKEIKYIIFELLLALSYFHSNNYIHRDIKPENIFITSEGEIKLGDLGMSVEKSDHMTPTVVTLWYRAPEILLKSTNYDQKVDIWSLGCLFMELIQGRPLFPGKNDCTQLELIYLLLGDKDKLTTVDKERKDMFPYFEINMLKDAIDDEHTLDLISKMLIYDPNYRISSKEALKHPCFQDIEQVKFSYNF
Chain of Protein kinase 7 (PK7), Plasmodium falciparum 3D7 (PF3D7_0213400) (Q7YTF7 1-343): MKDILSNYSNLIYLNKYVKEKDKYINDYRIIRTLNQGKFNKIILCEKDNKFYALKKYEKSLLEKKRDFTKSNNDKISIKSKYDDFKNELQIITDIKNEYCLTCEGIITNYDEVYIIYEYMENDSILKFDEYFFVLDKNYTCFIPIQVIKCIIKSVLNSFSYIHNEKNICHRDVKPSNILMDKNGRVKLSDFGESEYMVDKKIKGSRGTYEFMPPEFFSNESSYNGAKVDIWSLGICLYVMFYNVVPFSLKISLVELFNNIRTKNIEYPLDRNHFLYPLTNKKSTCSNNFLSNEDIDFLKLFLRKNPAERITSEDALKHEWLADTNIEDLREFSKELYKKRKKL
Chain of Calcium-dependent protein kinase 1 (Plasmodium falciparum (isolate 3D7)) (P62344 whole entry, looked up): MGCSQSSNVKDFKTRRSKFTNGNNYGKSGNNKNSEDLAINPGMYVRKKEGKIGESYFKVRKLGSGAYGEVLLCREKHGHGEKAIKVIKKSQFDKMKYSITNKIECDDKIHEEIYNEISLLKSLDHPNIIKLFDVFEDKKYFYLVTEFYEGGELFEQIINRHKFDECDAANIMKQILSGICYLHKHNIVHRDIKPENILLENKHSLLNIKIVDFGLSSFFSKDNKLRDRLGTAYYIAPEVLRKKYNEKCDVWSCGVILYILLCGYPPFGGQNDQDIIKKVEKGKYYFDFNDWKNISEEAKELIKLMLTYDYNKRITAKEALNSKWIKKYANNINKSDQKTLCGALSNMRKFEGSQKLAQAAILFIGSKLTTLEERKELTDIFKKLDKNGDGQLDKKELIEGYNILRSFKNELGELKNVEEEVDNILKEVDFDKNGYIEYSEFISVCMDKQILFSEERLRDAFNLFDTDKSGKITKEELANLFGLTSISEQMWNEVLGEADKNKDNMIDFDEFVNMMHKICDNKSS

As for `CCC(C)OC(=O)C1=C(C)NC2=C(C(=O)CC(c3ccc(OC)c(OC)c3)C2)C1c1ccc(C)o1` (centres undefined), the growth inhibition in assay [1] is 82% (active); in assay [4], 93% (active). Besides, the inhibition in assay [2] was 6%; in assay [3], 2%. For the same molecule, the outcome in assay [5], in assay [6], in assay [7] and in assay [8] was inactive.
Turning to `COc1cc(NCCCNCc2cn(S(=O)(=O)c3ccccc3)c3ccccc23)nc2ccccc12`, the growth inhibition in assay [1] is 77% (active); in assay [4] it was 101% (active). Further, the inhibition in assay [2] is 36%; in assay [3], 4%. For the same molecule, the result in assay [5], in assay [6], in assay [7] and in assay [8] was inactive.
With `OC(CNC1CCCCC1)Cn1c2ccc(I)cc2c2cc(I)ccc21` (centres undefined), the growth inhibition is 93% (active) in assay [1] and 100% (active) in assay [4]. Besides, the inhibition in assay [2] was 10%; in assay [3] it was 2%. In addition, the outcome in assay [5], in assay [6], in assay [7] and in assay [8] was inactive.
As to `CCCc1c(C(=O)OCC)c2cc(O)ccc2n1-c1ccc(OC)cc1`, the results for the growth inhibition in assay [1] and in assay [4] were 99% (active) and 100% (active), respectively. Further, the inhibition in assay [2] is -2%; in assay [3], 0%. In addition, the outcome in assay [5], in assay [6], in assay [7] and in assay [8] was inactive.
As to `CN1CCN(CCCN(Cc2cccc(-c3ccc(CNCc4ccc5c(c4)OCO5)cc3)c2)C(=O)CCC2CCCC2)CC1`, the growth inhibition in assay [1] is 84% (active); in assay [4], 98% (active). Moreover, the inhibition was 91% (active) in assay [2] and -6% in assay [3]. Also, the outcome in assay [5], in assay [6], in assay [7] and in assay [8] was inactive.
In the case of `O=c1cc(NCc2ccccc2NCc2ccc(Cl)c(Cl)c2)[nH]c2ccccc12`, the growth inhibition in assay [1] was 98% (active); in assay [4] it was 93% (active). Further, the inhibition in assay [2] is 10%; in assay [3] it was 3%. The outcome in assay [5], in assay [6], in assay [7] and in assay [8] was inactive.
As to `CC1CN(Cc2cccc(C#N)c2)CCN1c1ccc(NC(=O)c2cccs2)cc1` (centres undefined), the growth inhibition is 93% (active) in assay [1] and 94% (active) in assay [4]. The figures for the inhibition in assay [2] and in assay [3] were 4% and 5%, respectively. Further, the result in assay [5], in assay [6], in assay [7] and in assay [8] was inactive.
Take `Fc1ccc2nc(-c3ccc(-c4ccc(CNCCc5cccnc5)cc4)s3)[nH]c2c1`: the figures for the growth inhibition in assay [1] and in assay [4] were 99% (active) and 100% (active), respectively. Besides, the figures for the inhibition in assay [2] and in assay [3] were 40% and -7%, respectively. Besides, the result in assay [5], in assay [6], in assay [7] and in assay [8] was inactive.
Turning to `COC(=O)c1ccc(CCC(C)NCC(O)c2cccc(Cl)c2)cc1` (centres undefined), the growth inhibition in assay [1] is 94% (active); in assay [4] it was 100% (active). The inhibition in assay [2] is -4%; in assay [3] it was 1%. Moreover, the outcome in assay [5], in assay [6], in assay [7] and in assay [8] was inactive.
For `COc1ccc(C(=O)C2CCN(CCCCNC(=O)c3ccc(NC(=O)c4cc(Cl)cc(Cl)c4)cc3)CC2)cc1`, the growth inhibition in assay [1] is 84% (active); in assay [4], 100% (active). Moreover, the figures for the inhibition in assay [2] and in assay [3] were 35% and 5%, respectively. Besides, the outcome in assay [5], in assay [6], in assay [7] and in assay [8] was inactive.
Regarding `Cn1cccc1C(=O)NCC(CCNc1cc(=O)c2ccccc2[nH]1)NCc1cc(Br)cc(Br)c1` (centres undefined), the growth inhibition in assay [1] is 52% (active); in assay [4], 92% (active). Moreover, the results for the inhibition in assay [2] and in assay [3] were -3% and -2%, respectively. The outcome in assay [5], in assay [6], in assay [7] and in assay [8] was inactive.
On to `COCCn1c(-c2nc(-c3ccc(F)cc3)cnc2N)nc2ccccc21`, for which the growth inhibition in assay [1] and in assay [4] was 98% (active) throughout. The inhibition in assay [2] is 16%; in assay [3], -6%. Besides, the outcome in assay [5], in assay [6], in assay [7] and in assay [8] was inactive.
Turning to `Cc1cccc2[nH]c(-c3cccc(-c4ccc(C(=O)N5CCCCC5C(C)O)cc4)c3)nc12` (centres undefined), the growth inhibition in assay [1] was 91% (active); in assay [4] it was 100% (active). Moreover, the inhibition is 26% in assay [2] and -2% in assay [3]. For the same molecule, the result in assay [5], in assay [6], in assay [7] and in assay [8] was inactive.
For the molecule `O=C(Nc1ccc(OC2CCN(Cc3ccsc3)CC2)c(Cl)c1)c1ccc(F)cc1`, the growth inhibition in assay [1] is 83% (active); in assay [4], 98% (active). Moreover, the inhibition in assay [2] was 31%; in assay [3], 0%. Moreover, the outcome in assay [5], in assay [6], in assay [7] and in assay [8] was inactive.
Turning to `O=C1c2ccccc2-n2c1nc1ccccc1c2=O`, the growth inhibition is 80% (active) in assay [1] and 93% (active) in assay [4]. Moreover, the results for the inhibition in assay [2] and in assay [3] were 9% and 4%, respectively. Moreover, the outcome in assay [5], in assay [6], in assay [7] and in assay [8] was inactive.
On to `Cc1cccc2[nH]c(-c3ccc(-c4cccc(NC(=O)Nc5ccc(F)c(F)c5F)c4)cc3)nc12`, for which the growth inhibition was 89% (active) in assay [1] and 100% (active) in assay [4]. Moreover, the inhibition was 40% in assay [2] and 2% in assay [3]. The result in assay [5], in assay [6], in assay [7] and in assay [8] was inactive.
As for `O=[N+]([O-])c1cccc(CNCC2CCC(CNCc3cccc([N+](=O)[O-])c3)CC2)c1` (centres undefined), the growth inhibition in assay [1] is 76% (active); in assay [4], 100% (active). The inhibition was 39% in assay [2] and -1% in assay [3]. The outcome in assay [5], in assay [6], in assay [7] and in assay [8] was inactive.
As to `COC(=O)C(NC(=O)NC1CCN(c2ccnc(Nc3ccc(F)cc3)n2)C1)c1ccccc1` (centres undefined), the growth inhibition in assay [1] is 8%; in assay [4], 87% (active). For the same molecule, the inhibition is 11% in assay [2] and -2% in assay [3]. Besides, the result in assay [5], in assay [6], in assay [7] and in assay [8] was inactive.
